{"source": "paper PMC4336329", "about": "(PLoS ONE, 2015)", "note": "The campaign covered roughly 310,000 compounds. About 14,000 (4.5%) showed an effect of 50% or more. The effect is printed as a negative number. Many of the other results were omitted from the sample, so strong results are more common in it than they were.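 Note: peak tail current of the secondary pulse compared with the same well before compound.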", "data": [{"target": "human ether-à-go-go-related gene (hERG) potassium channel (human, UniProt Q12809)", "sequence (Q12809 whole entry, looked up)": "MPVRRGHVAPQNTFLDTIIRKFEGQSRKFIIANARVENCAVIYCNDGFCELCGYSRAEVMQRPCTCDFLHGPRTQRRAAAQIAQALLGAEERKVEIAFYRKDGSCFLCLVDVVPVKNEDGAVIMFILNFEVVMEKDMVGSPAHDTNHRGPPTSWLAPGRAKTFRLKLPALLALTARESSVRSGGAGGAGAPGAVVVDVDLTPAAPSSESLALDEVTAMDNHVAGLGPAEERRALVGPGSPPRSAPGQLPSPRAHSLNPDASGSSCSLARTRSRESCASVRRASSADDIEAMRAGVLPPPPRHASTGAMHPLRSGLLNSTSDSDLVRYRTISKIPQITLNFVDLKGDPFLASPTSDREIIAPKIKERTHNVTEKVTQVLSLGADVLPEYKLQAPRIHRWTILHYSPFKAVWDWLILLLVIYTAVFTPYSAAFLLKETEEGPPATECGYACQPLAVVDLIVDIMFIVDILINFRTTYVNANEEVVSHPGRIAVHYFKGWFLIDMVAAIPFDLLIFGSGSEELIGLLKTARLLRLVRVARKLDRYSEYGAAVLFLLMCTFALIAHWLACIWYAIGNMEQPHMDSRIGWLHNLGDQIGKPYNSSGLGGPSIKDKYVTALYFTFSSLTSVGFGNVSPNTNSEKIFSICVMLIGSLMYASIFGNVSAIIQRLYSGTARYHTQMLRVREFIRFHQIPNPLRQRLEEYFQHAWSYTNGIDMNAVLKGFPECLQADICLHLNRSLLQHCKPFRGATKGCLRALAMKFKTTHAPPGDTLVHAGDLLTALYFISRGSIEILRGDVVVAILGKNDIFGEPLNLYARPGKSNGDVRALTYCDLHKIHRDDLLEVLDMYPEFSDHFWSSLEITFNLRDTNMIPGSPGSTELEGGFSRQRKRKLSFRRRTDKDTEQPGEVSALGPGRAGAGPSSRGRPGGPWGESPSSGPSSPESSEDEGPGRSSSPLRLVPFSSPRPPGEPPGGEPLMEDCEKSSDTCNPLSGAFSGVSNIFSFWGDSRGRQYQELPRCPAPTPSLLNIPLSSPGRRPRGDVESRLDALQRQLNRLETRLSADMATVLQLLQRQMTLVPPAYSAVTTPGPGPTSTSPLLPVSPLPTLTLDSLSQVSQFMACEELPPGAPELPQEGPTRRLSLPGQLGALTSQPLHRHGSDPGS", "assay": "primary screen, population patch clamp on CHO cells stably expressing hERG; higher = less effect of the substance", "units": {"hERG current change (%, negative = inhibition) at 10uM": "%"}, "values": [{"molecule": "COc1cccc(CC(=O)OC(C)C(=O)NCc2ccc3c(c2)OCO3)c1", "note": "(stereo not shown)", "hERG current change (%, negative = inhibition) at 10uM": -3.97}, {"molecule": "CCCCOc1ccc(-n2nc(C)cc2C)nn1", "hERG current change (%, negative = inhibition) at 10uM": -16.3}, {"molecule": "Cc1nc(CCNC(=O)Cc2ccc(F)cc2)cs1", "hERG current change (%, negative = inhibition) at 10uM": 18.9}, {"molecule": "Cc1ccc(NC2CCCN(C(=O)c3cnc4ccccn4c3=O)C2)cc1C", "note": "(stereo not shown)", "hERG current change (%, negative = inhibition) at 10uM": -3.33}, {"molecule": "COc1ccccc1CN(C)C(=O)c1ccc(S(=O)(=O)NCc2ccco2)cc1", "hERG current change (%, negative = inhibition) at 10uM": -14.9}, {"molecule": "C=C(C)c1cccc(C(C)(C)NC(=O)N2CCN(CC)CC2)c1", "hERG current change (%, negative = inhibition) at 10uM": 7.13}, {"molecule": "O=C1CCN(Cc2ccccc2)CCN1[C@H](CSc1ccccc1)c1ccccc1", "hERG current change (%, negative = inhibition) at 10uM": -44.7}, {"molecule": "CCC(C)(CC(=O)Nc1nccs1)c1ccccc1", "note": "(stereo not shown)", "hERG current change (%, negative = inhibition) at 10uM": 7.66}, {"molecule": "O=C(c1ccc(Cl)c(S(=O)(=O)N2CCCCCC2)c1)N1CCN(c2ccccn2)CC1", "hERG current change (%, negative = inhibition) at 10uM": -63.6}, {"molecule": "Cc1cccc(N2CCN(CC(O)COc3ccc(Cl)cc3)CC2)c1", "note": "(stereo not shown)", "hERG current change (%, negative = inhibition) at 10uM": -41.3}, {"molecule": "Cl.OC(COCC1COc2ccccc2O1)CN1CCc2ccccc2C1", "note": "(stereo not shown)", "hERG current change (%, negative = inhibition) at 10uM": -64.9}, {"molecule": "O=S(=O)(NCC(c1cccnc1)N1CCc2ccccc2C1)c1ccccc1", "note": "(stereo not shown)", "hERG current change (%, negative = inhibition) at 10uM": 10.3}, {"molecule": "COc1ccccc1-c1coc2c(CN3CCCCC3C)c(O)ccc2c1=O", "note": "(stereo not shown)", "hERG current change (%, negative = inhibition) at 10uM": 6.44}, {"molecule": "CC(C)c1ccc(/C=C/C(=O)NCCCN2CCOCC2)cc1", "hERG current change (%, negative = inhibition) at 10uM": -39}, {"molecule": "Cc1cccc(N2CCN(C(=O)CNC(=O)c3ccccc3)CC2)c1C", "hERG current change (%, negative = inhibition) at 10uM": -30.6}, {"molecule": "COc1ccc(C)cc1S(=O)(=O)NCCN1CCOCC1", "hERG current change (%, negative = inhibition) at 10uM": 17.5}, {"molecule": "CCC(C)(C)n1nnnc1CN1CCC(c2nc3ccc(C)cc3[nH]2)CC1", "hERG current change (%, negative = inhibition) at 10uM": -48.3}, {"molecule": "CC(C)(C)c1nc2ccc(NS(=O)(=O)c3ccc(F)c(F)c3F)cc2[nH]1", "hERG current change (%, negative = inhibition) at 10uM": 10.6}, {"molecule": "N#Cc1cc2ccccc2nc1SCC(=O)NC1CC1", "hERG current change (%, negative = inhibition) at 10uM": 4.58}, {"molecule": "CC1CCCCC1NC(=O)Cn1c(CN2CCCCC2)nc2ccccc2c1=O", "note": "(stereo not shown)", "hERG current change (%, negative = inhibition) at 10uM": -24.6}, {"molecule": "COc1ccccc1/C=C(/NC(=O)c1ccccc1)C(=O)NCCCn1ccnc1", "hERG current change (%, negative = inhibition) at 10uM": 2.6}, {"molecule": "CN(Cc1ccc2ccccc2c1)C(=O)c1ccc(C(F)(F)F)cc1", "hERG current change (%, negative = inhibition) at 10uM": 26.1}, {"molecule": "COc1cc(NC2=Nc3cccc4cccc2c34)cc(OC)c1OC", "hERG current change (%, negative = inhibition) at 10uM": 1.72}, {"molecule": "O=C(/C=C/c1ccc(F)cc1)NCCCN1CCN(CCCNC(=O)/C=C/c2ccc(F)cc2)CC1", "hERG current change (%, negative = inhibition) at 10uM": -73.2}, {"molecule": "COc1ccccc1CCN1CCCC(CN(C)C(=O)CCC(=O)N(C)C)C1", "note": "(stereo not shown)", "hERG current change (%, negative = inhibition) at 10uM": 9.14}, {"molecule": "Cc1ccc(C(=O)N2CC(=O)Nc3ccc(F)cc3C2c2ccccc2)cc1", "note": "(stereo not shown)", "hERG current change (%, negative = inhibition) at 10uM": -4.56}, {"molecule": "COC(=O)CSc1nc2c(c(=O)[nH]c(=O)n2C)n1CCC(C)C", "hERG current change (%, negative = inhibition) at 10uM": -3.93}, {"molecule": "CN1CCN(Cc2c(C(=O)N/N=C/c3cccc(Br)c3)nnn2-c2nonc2N)CC1", "hERG current change (%, negative = inhibition) at 10uM": -74.8}, {"molecule": "O=C1CC(c2cccc(Cl)c2)CC(O)=C1C=NC1CCCC1", "note": "(stereo not shown)", "hERG current change (%, negative = inhibition) at 10uM": -59.8}, {"molecule": "COc1cccc2cc(/C(C)=N/NC(=O)c3ccco3)oc12", "hERG current change (%, negative = inhibition) at 10uM": -52.2}, {"molecule": "COc1cccc(CN(C)C(=O)CSCC(=O)Nc2cc(C)on2)c1OC", "hERG current change (%, negative = inhibition) at 10uM": 11.6}, {"molecule": "CCN(CCCNC(=O)Cn1ncc2c([nH]c3ccccc32)c1=O)Cc1ccccc1", "hERG current change (%, negative = inhibition) at 10uM": -67}, {"molecule": "CCOC(=O)C1CCCN(CCC(=O)Nc2cccc(C)c2)C1.Cl", "note": "(stereo not shown)", "hERG current change (%, negative = inhibition) at 10uM": -24.5}, {"molecule": "Cc1ccc(C(=O)Nc2nnc(S(=O)(=O)N3CCC(C)CC3)s2)cc1", "hERG current change (%, negative = inhibition) at 10uM": 21.8}, {"molecule": "Cc1cccc(N(CC(=O)NCC2CCCO2)C(=O)CCC(=O)Nc2nccs2)c1", "note": "(stereo not shown)", "hERG current change (%, negative = inhibition) at 10uM": 12.9}, {"molecule": "c1ccc2c(c1)nc(NC1CCCCC1)c1nncn12", "hERG current change (%, negative = inhibition) at 10uM": -35.2}, {"molecule": "COCCNc1nc(CSc2ccccc2)nc2sc(C)c(C)c12", "hERG current change (%, negative = inhibition) at 10uM": -5.97}, {"molecule": "Cc1ccc(C(=O)NCCCNC(=O)c2ccco2)cc1C", "hERG current change (%, negative = inhibition) at 10uM": 14.7}, {"molecule": "CCN(Cc1ccccc1)C(=O)c1ccc(CS(=O)c2ccccc2C)o1", "note": "(stereo not shown)", "hERG current change (%, negative = inhibition) at 10uM": -43.9}, {"molecule": "Cc1nc(N2CCC(C(N)=O)CC2)c2c(-c3cccs3)csc2n1", "hERG current change (%, negative = inhibition) at 10uM": -0.812}, {"molecule": "CCCc1nnc(NC(=O)c2c(O)c3cccc4c3n(c2=O)CCC4)s1", "hERG current change (%, negative = inhibition) at 10uM": -2.48}, {"molecule": "Clc1cc(Br)ccc1OCCOCCN1CCCC1.O=C(O)C(=O)O", "hERG current change (%, negative = inhibition) at 10uM": -57.1}, {"molecule": "Br.N=c1n(CCN2CCCCC2)c2ccccc2n1CC(=O)c1cccc([N+](=O)[O-])c1", "hERG current change (%, negative = inhibition) at 10uM": -69}, {"molecule": "COCCn1c(=O)[nH]c2cc(C(=O)NCC3CCCO3)ccc2c1=O", "note": "(stereo not shown)", "hERG current change (%, negative = inhibition) at 10uM": -7.76}, {"molecule": "O=C(Nc1ccc(Cl)cc1)Nc1nc(-c2ccccc2)cs1", "hERG current change (%, negative = inhibition) at 10uM": 11.3}, {"molecule": "Cn1c(=O)c2[nH]c(-c3ccccc3O)nc2n(C)c1=O", "hERG current change (%, negative = inhibition) at 10uM": 23}, {"molecule": "O=C(CCCc1ccccc1)Nc1ccnn1C1CCN(Cc2ccc(CO)o2)CC1", "hERG current change (%, negative = inhibition) at 10uM": -10.5}, {"molecule": "CCc1cccc(CC)c1NC(=O)C1SC(=Nc2ccccc2C)C(c2nc3ccccc3s2)=C1N", "note": "(stereo not shown)", "hERG current change (%, negative = inhibition) at 10uM": 29.1}, {"molecule": "Cc1ccc(C(=O)NCC(=O)OCCCn2c(=O)[nH]c3ccccc32)cc1", "hERG current change (%, negative = inhibition) at 10uM": -14.8}, {"molecule": "O=C(NCC(=O)N1CCN(C(=O)c2ccco2)CC1)c1ccc(Cl)cc1", "hERG current change (%, negative = inhibition) at 10uM": -34.1}, {"molecule": "COc1cc(C(=O)N2CCN(CCCc3ccccc3)CC2)cc(OC)c1OC", "hERG current change (%, negative = inhibition) at 10uM": -9.98}, {"molecule": "Cc1ccc(C(C(=O)NCc2ccco2)N(C(=O)Cc2cccs2)c2cccnc2)cc1", "note": "(stereo not shown)", "hERG current change (%, negative = inhibition) at 10uM": 20.4}, {"molecule": "Cc1cc(=O)[nH]c(N/N=C/c2c(C)oc3ccccc23)n1", "hERG current change (%, negative = inhibition) at 10uM": -0.943}, {"molecule": "CCn1c(Cc2ccccc2)nnc1SCC(=O)Nc1ccccc1F", "hERG current change (%, negative = inhibition) at 10uM": -5.46}, {"molecule": "Cc1ccc(Nc2nc(N)nc(CCl)n2)cc1", "hERG current change (%, negative = inhibition) at 10uM": 1.76}, {"molecule": "Cc1ccc(Nc2ncnc(N)n2)cc1", "hERG current change (%, negative = inhibition) at 10uM": 9.24}, {"molecule": "CCOc1ccc2nc(SCC(=O)N3CCN(C(=O)c4ccco4)CC3)sc2c1", "hERG current change (%, negative = inhibition) at 10uM": -66.2}, {"molecule": "C=CCn1c(=N)n(CC(=O)c2ccc(Br)cc2)c2ccccc21", "hERG current change (%, negative = inhibition) at 10uM": -43.5}]}]}
